# Screens: PubChem BioAssay, National Center for Advancing Translational Sciences (NCATS)
# HepG2 tox – counter-screen for TGF-b inhibitors: cytotoxicity in HepG2 cells; 0.76% of 410,000 active; AID 588856; Potency, µM (series often up to 46.1 µM), for inactives: at the highest dose activity change, negative = cytotoxicity, usual class: cytotoxic; HepG2 CAGA-GFP viability, ATP luminescence, 18 h; also: potency is read from the fitted curve at half-maximal effect
#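 CellTiter-Glo luminescence gave cytotoxicity after 18 hours at 37 degrees C. The cells were HepG2 CAGA-GFP in 1% FBS DMEM, stimulated with 500 pg/mL TGF-beta after compound addition. %Activity was normalised to no-cell wells (complete cell-killing) and DMSO (no toxicity), and curves were fitted and classified.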
# D3 ag – D3 dopamine receptor (human) agonism; P35462; D3R DiscoveRx beta-arrestin cells, luminescence, 90 min; max activation, %; 0.58% of 410,000 active; AID 652048; in the data active = max activation above about 30%; also: 0% is about no effect
# Target sequence (P35462 whole entry, looked up): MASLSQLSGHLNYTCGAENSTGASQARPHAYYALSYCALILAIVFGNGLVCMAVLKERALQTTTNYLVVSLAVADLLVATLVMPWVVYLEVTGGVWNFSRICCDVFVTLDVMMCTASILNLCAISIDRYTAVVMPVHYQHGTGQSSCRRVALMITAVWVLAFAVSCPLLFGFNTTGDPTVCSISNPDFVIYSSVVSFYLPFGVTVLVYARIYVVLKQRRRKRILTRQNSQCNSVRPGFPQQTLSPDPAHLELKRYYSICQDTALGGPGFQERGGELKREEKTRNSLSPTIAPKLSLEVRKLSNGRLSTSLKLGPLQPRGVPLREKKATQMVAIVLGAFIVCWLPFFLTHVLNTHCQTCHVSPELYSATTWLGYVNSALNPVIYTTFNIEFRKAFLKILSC
#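 Agonist-mode cell screen: cells plated at 1500/well and incubated overnight at 37 °C, then exposed to library compounds for 90 min at 37 °C. Detection reagent was added for 30–60 min at room temperature, and luminescence was read.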
# DRD3 antagonist – blocks the human D3 dopamine receptor. P35462. D3R cells, DiscoveRx beta-arrestin luminescence, antagonist mode; hits give low values. 2.5% of 360,000 active. max response, negative = inhibition, %. AID 652054; in the data active = max response below about -50%; inconclusive = no clear call, values can overlap the other calls; also: % is scaled to controls: 0 for no effect and ±100 for the full control effect
#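 Cells expressing the human receptor were seeded at 1500 cells/well, incubated overnight at 37 degrees C in 5% CO2, then exposed to library compounds with dopamine controls for 90 minutes at 37 degrees C before luminescent detection.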
# TGFb SMAD3 inh – blocks TGF-b signaling | HepG2 CAGA-GFP TGF-b/SMAD3 reporter, GFP fluorescence, 18 h; TGF-beta stimulated, 500 pg/mL final | Potency, µM (series often up to 46.1 µM), for the others: top-dose activity, negative = inhibition, usual class: inhibitors | 1.2% of 410,000 active; also: potency is read from the fitted curve at half-maximal effect; % is scaled to controls: 0 for no effect and ±100 for the full control effect; nearly all actives have a fitted effect of over 65% in size
#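 HEPG2 CAGA-GFP reporter cells (1000/well, DMEM with 1% FBS) received compounds, then recombinant TGF-beta at 500 pg/mL final for 18 hours at 37 degrees C. Per-cell GFP summed per well was normalised to unstimulated and stimulated DMSO controls before curve fitting.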
# ATXN2 expr inh – reduces ATXN2 reporter expression in HEK-293 cells | HEK-293 ATXN2-luciferase reporter, luminescence, 24 h | Potency, µM (top dose mostly 57 µM), for the others: at the highest dose activity change, negative = inhibition, actives largely listed as inhibitors | 0.72% of 360,000 active | AID 1745845; also: potency is read from the fitted curve at half-maximal effect; % is scaled to controls: 0 for no effect and ±100 for the full control effect; nearly all actives have a fitted effect of over 55% in size
#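 ATXN2-luciferase reporter cells (luciferase flanked by upstream and downstream ATXN2 gene portions) were treated 24 h at 37 °C with compounds at up to 57 uM. SteadyGlo luminescence gave expression; GF-AFC fluorescence gave viability.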
# S2 tox – reduces viability in counter-screen for ATXN expression inhibitors; S2 cells (HEK-293 line with an ATXN2-luciferase reporter) viability, CellTiter-Fluor protease fluorescence, 24 h; Potency, µM (series often up to 56.7 µM), hits mostly cytotoxic; 0.49% of 400,000 active; also: potency is read from the fitted curve at half-maximal effect; nearly all actives have a fitted effect of over 40% in size
# The depositor's hits bear a star; i = inactive; ? = inconclusive; . = not tested or not shown; [ ] = remark or other dose. Shown are actives, neighbours in structure and some others; about 4.7% of the full set was active somewhere. Unless noted, calls follow the shape of the dose curve; as a rule, active = well fitted curve in the direction sought with a large enough effect; inconclusive = small, poorly fitted or top-dose-only effect, or another doubt; inactive = no such curve, though single readings can be large; an effect the other way counts as inactive or inconclusive.
SMILES,HepG2 tox,D3 ag,DRD3 antagonist,TGFb SMAD3 inh,ATXN2 expr inh,S2 tox
COc1ccc(OCC(=O)N2CCN(C(=O)c3cccc(OC)c3)CC2)cc1,-32.3%,3.8,.,3.0%,-0.1%,i
C#CCOCCOCCOCCNc1nc(N2CCN(C(=O)Cn3cc(CCCN=C(N)N)nn3)CC2)nc(N2CCN(C(=O)[C@H]([C@@H](C)CC)n3cc(CCCCN)nn3)CC2)n1,-0.4%,-20.1,0.0,13.2%,-0.6%,i
COc1ccc(-n2ccc3ccccc32)cc1,11.8%,-8.0,-0.2,-3.3%,.,i
COc1ccccc1C(CCNCc1ccc(N(C)C)cc1)c1ccc(OC(C)C)cc1 (centres undefined),-113.1%,-16.7,?,?,.,31.6µM*
O=c1c(Cl)c(Cl)cnn1-c1ccccc1,14.1µM*,-5.5,?,?,?,?
CCOC(=O)c1[nH]c2c(c1Cc1ccccc1)C(=O)CC(c1ccc(Cl)cc1)C2 (centres undefined),-6.1%,-6.7,.,-15.0%,-8.8%,i
Cc1ccccc1C(C(=O)NCc1ccco1)N(CC1CCCO1)C(=O)Cn1nnc2ccccc21 (centres undefined),22.5%,1.1,-0.3,5.9%,2.2%,i
O=C(NCc1cccc(Cl)c1)c1cccc2c(-c3cccnc3)coc12,-44.1%,-0.5,23.5,?,28.2µM*,20µM*
CCOC(=O)c1cnc(Nc2nc3ccccc3o2)nc1CSc1ncccn1,-12.6%,8.5,-22.0,1.6%,10.4%,i
Cc1ncc2c(c1CNC(=O)c1ccc3c(c1)OCO3)CCN(C(=O)c1coc3c1C(=O)CCC3)C2,.,.,.,.,.,i
CCOC(=O)c1cnc(Nc2nc3ccccc3o2)nc1CSC(=S)N(CC)CC,-21.1%,-7.7,-60.3*,?,-4.0%,i
Cc1cccn2c(=O)nc(SCC(=O)N3CCC(Cc4ccccc4)CC3)nc12,-2.4%,-34.8,-58.5*,1.7%,-9.1%,i
CN(C)c1ccc(NC(=O)CN2CCN(CC(=O)Nc3ccc(F)cc3)CC2)cc1,-31.0%,7.1,2.3,2.6%,6.8%,i
Cc1cccc(N/C=C/c2onc(C)c2[N+](=O)[O-])c1,-25.2%,-0.4,?,31.4%,32.8%,i
COc1cccc(-c2nc(CS(=O)(=O)CC(=O)N3CCN(c4ccccc4)CC3)c(C)o2)c1,-12.2%,-18.2,.,11.2µM*,.,.
CCOC(=O)C1(C)/C(=N/Nc2ccccc2)C(=O)C(=O)N1c1ccccc1 (centres undefined),-29.3%,-9.5,-57.9*,0.5%,2.5%,i
CCC(CC)C1C(C#N)=C(N)Oc2n[nH]c(-c3ccccc3)c21 (centres undefined),8.91µM*,-4.2,-12.7,?,?,i
COc1ccccc1CCN1CCCC(CN(C)C(=O)CCC(=O)N(C)C)C1 (centres undefined),3.6%,-2.0,7.6,6.9%,-3.1%,i
O=C(NC1CCN(Cc2ccccc2)CC1)c1cccc(S(=O)(=O)Nc2ccc(Br)cc2)c1,-40.5%,-30.8,-56.9*,?,-17.2%,?
COc1c(OC(C)=O)ccc(/C=C/c2ccc3cccc(OC)c3n2)c1[N+](=O)[O-],-48.8%,-7.2,-20.8,-9.1%,7.8%,i
O=C(NCCc1ccccc1)c1c[nH]c2c(F)cccc2c1=O,-19.3%,-3.7,-50.2*,10.6%,42.2%,i
COc1ccc(CNCCC(c2ccc(OC(C)C)cc2)c2ccccc2OC)cc1OC (centres undefined),-99.0%,-24.9,?,?,-26.7%,i
CCS(=O)(=O)c1ccc(OC)c(N=Nc2ccc(O)c3ncccc23)c1,-12.1%,3.3,4.7,5.0%,-7.3%,i
COc1cccc(O)c1CN1CCC(C(=O)Nc2ccc(-c3cccc(C)c3)cc2)CC1,12.6µM*,-14.3,-11.9,?,?,i
Cc1sc(NC(=O)c2ccco2)c(C(c2ccc(F)cc2)N2CCN(C)CC2)c1C (centres undefined),11.2µM*,-9.0,-18.9,15.8µM*,0.8%[11.3 µM],i
SMILES,HepG2 tox,D3 ag,DRD3 antagonist,TGFb SMAD3 inh,ATXN2 expr inh,S2 tox
COc1ccccc1-c1ccnc(-n2ncc(C(=O)NCC3(N4CCOCC4)CCCC3)c2C)n1,.,.,.,.,.,i
COc1ccccc1N1CCN(CCCN2CC(=O)N3CCCCC3C2=O)CC1 (centres undefined),0.7%,-16.8,-52.7*,-4.1%,-23.0%,i
COc1ccc(C)cc1NC(=O)c1cc(S(=O)(=O)N2CCc3ccccc3C2)ccc1F,1.9%,-3.2,.,-2.3%,-10.4%,i
CCS(=O)(=O)c1c([N+](=O)[O-])ncn1C,-44.0%,0.4,-18.9,17.8µM*,.,?
CCCCN(CC)CCNC(=O)CCC(=O)Nc1ccc2nc(N3CCN(C)CC3)cc(C)c2c1,-4.0%,1.5,-57.0*,1.9%,-20.1%,i
CN(C)S(=O)(=O)c1ccc(C(=O)OCc2nnc(-c3ccccc3)o2)cc1,1.3%,4.6,-7.2,-2.6%,-12.6%,i
O=C(CN1CCN(c2ccc(F)cc2)CC1)Nc1ccc2c(c1)OCCO2,-2.9%,-2.4,-3.6,9.3%,-21.4%,i
Cc1ccc(OCCN2CCC2(C)C(=O)NCc2ccc(C(F)(F)F)cc2)cc1 (centres undefined),-38.8%,12.2,30.5,12.6µM*,-0.1%,i
Cc1cc(C(=O)NCC2CCC3(CCN(Cc4ccc(-c5ccccc5)cc4)CC3)O2)n(C)n1 (centres undefined),.,.,.,.,.,i
Cc1ccc(CNC(=O)c2ccc3c(c2)CCN3S(=O)(=O)c2ccccc2)cc1,-2.6%,0.0,.,-3.8%,11.9%,?
O=C(O)c1cc([N+](=O)[O-])cc2c1nnn2O,-10.4%,-25.3,-67.8*,-9.2%,-7.2%,?
Cc1nnc(N/N=C/c2cc(C)n(-c3ccc(F)cc3)c2C)n1N,-104.3%,-6.0,5.9,14.1µM*,0.8%,i
